HepG2 tox – counter-screen for TGF-b inhibitors: cytotoxicity in HepG2 cells | HepG2 CAGA-GFP viability, ATP luminescence, 18 h | Potency, µM (titrated, usually from 46.1 µM), actives largely listed as cytotoxic | 0.76% of 410,000 active
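CellTiter-Glo luminescence gave cytotoxicity after 18 hours at 37 degrees C. The cells were HepG2 CAGA-GFP in 1% FBS DMEM, stimulated with 500 pg/mL TGF-beta after compound addition. %Activity was normalised to no-cell wells (complete cell-killing) and DMSO (no toxicity), and curves were fitted and classified.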
TGFb inhibitor – TGF-b pathway inhibition; HepG2 CAGA-GFP TGF-b/SMAD3 reporter, GFP fluorescence, 18 h; TGF-beta stimulated, 500 pg/mL final; Potency, µM (titrated, usually from 46.1 µM), actives largely listed as inhibitors; 1.2% of 410,000 active; also: nearly all actives have a fitted effect of over 65% in size
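First, reporter cells (HEPG2 CAGA-GFP) rested 2 h at 37 degrees C. Next, compounds were pinned in and TGF-beta added to 500 pg/mL final. After 18 h, GFP was imaged per cell and summed per well.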
KB-V1 cytotox – KB-V1 MDR subline cytotoxicity; KB-V1 MDR cells viability, CellTiter-Glo, 72 h; Potency, µM (top dose mostly 46.1 µM), usual class: cytotoxic; 3.4% of 400,000 active; AID 1347076; also: nearly all actives have a fitted effect of over 60% in size
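Following 72 h at 37 degrees C with compound, KB-V1 cell viability was read by CellTiter-Glo luminescence, medium being phenol-red-free DMEM plus 10% FBS; concentration-response parameters came from normalized, curve-fitted qHTS data.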
S2 tox – cell viability loss in ATXN counter-screen; S2 cells (HEK-293 line with an ATXN2-luciferase reporter) viability, CellTiter-Fluor protease fluorescence, 24 h; Potency, µM (doses to about 56.7 µM), usual class: cytotoxic; 0.49% of 400,000 active; also: nearly all actives have a fitted effect of over 40% in size
ATXN2 expr inh – inhibitors of ATXN2 expression; HEK-293 ATXN2-luciferase reporter, luminescence, 24 h; Potency, µM (series often up to 57 µM), hits mostly inhibitors; 0.72% of 360,000 active; also: nearly all actives have a fitted effect of over 55% in size
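ATXN2-luciferase reporter cells (luciferase flanked by upstream and downstream ATXN2 gene portions) were treated 24 h at 37 °C with compounds at up to 57 uM. SteadyGlo luminescence gave expression; GF-AFC fluorescence gave viability.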
KB-3-1 cytotox – KB-3-1 parental cell cytotoxicity; KB-3-1 viability, CellTiter-Glo ATP luminescence, 72 h; Potency, µM (doses to about 46.1 µM), most hits filed as cytotoxic; 1.4% of 400,000 active; also: nearly all actives have a fitted effect of over 60% in size
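KB-3-1 parental drug-naive adenocarcinoma cells in DMEM/10% FBS, incubated 72 h at 37 C with pin-transferred compounds across a concentration series. Viability by CellTiter-Glo luminescence; concentration-response curves fitted after normalization.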
Hits are given with their value; 0 = inactive; ? = inconclusive; - = no result shown. Hits are enriched below; roughly 5.9% of the tested compounds scored in any of these assays. Calls follow the shape of the dose curve; as a rule, active = well fitted curve in the direction sought with a large enough effect; inconclusive = small, poorly fitted or top-dose-only effect, or another doubt; inactive = no such curve, though single readings can be large; an effect the other way counts as inactive or inconclusive.

SMILES	HepG2 tox	TGFb inhibitor	KB-V1 cytotox	S2 tox	ATXN2 expr inh	KB-3-1 cytotox
CN(C)CCCn1c(SCC(=O)N2c3ccccc3Sc3ccccc32)nc2ccccc2c1=O	10µM	0	?	25.1µM	28.2µM	?
CC(C)n1cnc2c(Nc3cccc(F)c3)nc(NCCO)nc21	0	0	0	0	0	?
CCN(CC)S(=O)(=O)c1cnccc1N1CCN(c2cccc(Cl)c2)CC1	0	?	0	0	0	10µM
CCOc1ccc(CN(C(=O)c2oc3ccccc3c2C)C2CCS(=O)(=O)C2)cc1 (centres undefined)	0	0	9.2µM	?	0	0
N#Cc1c2c(c(Cl)n3c1nc1ccccc13)CCCC2	0	0	0	-	-	0
Cc1cccc2c1-c1sc(C(=O)N(C)c3cccc(Cl)c3)cc1CO2	0	?	0	0	0	0
C(=N\n1cnnc1)/c1cccc2ccccc12	0	0	10.3µM	0	0	?
Cc1cc(C)c(Cn2c(C)c(CNCc3ccccc3C)c(C(=O)O)c2C)c(C)c1	0	0	0	?	0	0
Cc1c(C(=O)N2CCC(Cc3ccccc3)CC2)sc2ncnc(NCc3ccccn3)c12	-	-	-	0	-	-
CNc1ncnc2sc(-c3ccccc3)cc12	0	0	9.2µM	0	0	?
C[C@H]1CN(C2CCCCC2)C(=O)[C@@H]1CC(=O)NCc1ccccc1	0	?	?	0	0	0
Cc1ccc(S(=O)(=O)CCC(=O)NCCN2C(=O)S/C(=C\c3ccccc3)C2=O)cc1	0	0	12µM	?	0	0
Cc1cccc(NC(=O)CSc2ncc3c(n2)-c2ccccc2N(Cc2ccc(F)cc2)S3(=O)=O)c1C	0	0	0	0	0	0
COc1cccc(-c2sc3cc(OC)c(OC)cc3c2-c2ccc(OCCN3CCCCC3)cc2)c1	13µM	?	0	40µM	0	0
COC(CNC(=O)C1CCCN1C(=O)OCc1ccccc1)OC (centres undefined)	0	0	0	0	0	0
Cc1c(NC(=O)c2nn3c(c2Br)NC(c2ccccc2)CC3C(F)(F)F)c(=O)n(-c2ccccc2)n1C (centres undefined)	0	0	16µM	0	0	0
Cc1cc(C(F)(F)F)c2c(N)c(C(=O)Nc3c(Cl)cccc3Cl)sc2n1	0	0	0	0	0	0
O=C(CS(=O)(=O)c1ccccc1)Nc1ccc(Br)cn1	0	0	16µM	0	0	0
CCCCNC(=O)C1C(c2ccc(C(F)(F)F)cc2)=Nc2ccccc2N1C(C)=O (centres undefined)	-	-	?	-	-	0
CCOc1ccc(NC(=O)Cn2cc(C(=O)c3ccc(CC)cc3)c(=O)c3ccc(C)nc32)cc1	0	0	0	0	0	0
Cc1cc(=O)n2[nH]c(N)c(N=Nc3ccccc3F)c2n1	0	0	?	?	0	21µM
Cc1ccc(-c2cc(=O)c3cc(F)ccc3[nH]2)cc1	0	0	?	0	0	?
CN(C)c1ccc(CCC2C=Cc3ccccc32)cc1 (centres undefined)	0	0	0	-	-	0
CC(C)c1ccc(CN2CCC(n3nccc3NC(=O)C3CCCC3)CC2)cc1	0	0	5.2µM	0	-	0
COc1ccc(-n2ccc(-c3sc(NCc4cc(OC)c5c(c4)OCO5)nc3C)n2)cc1	-	-	-	0	-	-
SMILES	HepG2 tox	TGFb inhibitor	KB-V1 cytotox	S2 tox	ATXN2 expr inh	KB-3-1 cytotox
CN(C)c1ccc(NC(=O)Cn2nnc3sc4c(c3c2=O)CCC(C(C)(C)C)C4)cc1 (centres undefined)	0	0	0	0	0	0
C/C(=N\NC(=S)NC1CCCCC1)c1ccccc1	0	0	0	0	0	16.4µM
C=CC(C)(C)c1c(O)c(CC=C(C)C)c(O)c2c(=O)c3ccc(O)c(O)c3oc12	14.1µM	11.2µM	?	28.2µM	?	?
Cc1c(C(=O)Nc2ccc(S(=O)(=O)N(C)C3CCN(C)CC3)cc2)oc2ccccc12	0	?	21µM	?	?	0
Cc1ccc(-c2cc(=O)c3cc(C)ccc3[nH]2)cc1	0	0	?	0	0	9.2µM
COc1ccc(CN2CCOc3ccc(CN4CCC(O)CC4)cc3C2)c(OC)c1OC	-	-	-	0	-	-
Cc1ccc(NC(=O)CCc2nc3cccnc3n2-c2ccccc2)cc1Cl	0	0	0	?	0	0

Compound activity (PubChem BioAssay)
